Bioassay records from PubChem.
A selection: hits, their analogues and other compounds. The true share with any hit is near 19%.
TDP1 cell noCPT: qHTS for Inhibitors of human tyrosyl-DNA phosphodiesterase 1 (TDP1): qHTS in cells in absence of CPT; 420,000 tested, 15% active; DT40 Tdp1-/- hTDP1 cells, no CPT, ATP luminescence, 48 h; Potency, µM (doses to about 46.2 µM), without a hit: at the highest dose activity change, negative = growth inhibition, actives largely listed as inhibitors; note: potency is the fitted concentration of half-maximal effect; nearly all actives have a fitted effect of over 55% in size
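Camptothecin absent (DMSO only). Human TDP1-complemented DT40 knockout cells, 400 cells/well, 37 °C for minimum 48 hr; ATP measured via CellTiter-Glo, 30 min dark incubation, luminescence.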
TDP1 cell CPT: qHTS for Inhibitors of human tyrosyl-DNA phosphodiesterase 1 (TDP1): qHTS in cells in presence of CPT. chicken DT40 Tdp1-/-;hTDP1 cells + 20 nM CPT, ATP luminescence, 48 h. Potency, µM (doses to about 46.2 µM), without a hit: at the top dose activity change, negative = growth inhibition, actives largely listed as inhibitors. 420,000 tested, 12% active; note: potency is the fitted concentration of half-maximal effect; nearly all actives have a fitted effect of over 55% in size
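Chicken DT40 Tdp1-/- cells complemented with human TDP1, 400 cells/well, exposed to compounds plus 20 nM camptothecin for at least 48 h at 37 C; viability read as ATP content by CellTiter-Glo luminescence.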
uPA generation: qHTS for Inhibitors of Cell Surface uPA Generation. cell surface uPA generation assay, qHTS. Potency, µM (doses to about 38.3 µM), without a hit: at the highest dose activity change, negative = inhibition, most hits filed as inhibitors. 330,000 tested, 0.31% active. AID 540303, 2011; active = well fitted inhibition curve with a large enough effect; inconclusive = small, poorly fitted or top-dose-only effect; inactive = no such curve, though single readings can be large or run the other way; tested in mouse RAW 264.7 cells; note: potency is the fitted concentration of half-maximal effect; nearly all actives have a fitted effect of over 55% in size
HT1080NT lethal: qHTS for induction of synthetic lethality in tumor cells producing 2HG: qHTS for the HT-1080-NT fibrosarcoma cell line; HT-1080-NT fibrosarcoma viability, CellTiter-Glo ATP luminescence, 48 h; Potency, µM (titrated, usually from 46.1 µM), for the others: top-dose activity, negative = less viability, most hits filed as cytotoxic; 360,000 tested, 1.6% active; AID 686970, 2013;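 note: NT is the 2HG producing partner of a matched IDH1 knockdown line; potency is the fitted concentration of half-maximal effect; 0% = DMSO-treated cells and -100% = media-only wells without cells; nearly all actives have a fitted effect of over 55% in size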
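Luminescent CellTiter-Glo readout after 48 hours of compound exposure at 37 degrees C defined viability of HT-1080-NT cells. Activity was normalized to DMSO wells and cell-free media wells; concentration-response curves were fitted and assigned curve classes.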
IL-1B inflam inh: qHTS for Inhibitors of Inflammasome Signaling: IL-1-beta AlphaLISA Primary Screen; 360,000 tested, 4.7% active; THP-1 LPS/ATP IL-1B secretion, AlphaLISA, 16 h; stronger effect = lower value; activity change, % at 57.5 µM; AID 743279, 2014; in the data active = activity change below about -50%; inconclusive = mostly about -30% to -49%
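THP-1 cells pretreated 1 hr with compounds (up to 57.5 uM final), then stimulated with LPS (250 ng/mL final) plus ATP (1.25 mM final); secreted IL-1B measured by AlphaLISA after 16 hr, decreased signal indicating inhibition.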
HT1080 IDH1KD tx: qHTS for induction of synthetic lethality in tumor cells producing 2HG: qHTS for the HT-1080-IDH1KD cell line | HT-1080 IDH1 knockdown viability, ATP luminescence, 48 h | Potency, µM (top dose mostly 46.1 µM), for the others: at the top dose activity, negative = toxicity, hits mostly cytotoxic | 360,000 tested, 2% active | AID 686971, 2013;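 note: potency is the fitted concentration of half-maximal effect; 0% = DMSO wells and -100% = cell-free medium wells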
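IDH1KD HT-1080 cells, 750/well, RPMI + 5% FBS; compound pinned after 2 h settling; 48 h, 37 °C; CellTiter-Glo luminescence; % activity normalised to DMSO and no-cell wells; curves fitted, classed by r2 and efficacy.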
An asterisk follows results filed as active; [ ] = another dose, or the depositor's remark. Unless noted, calls come from the whole dose curve; as a rule, active = well fitted curve in the direction sought with a large enough effect; inconclusive = small, poorly fitted or top-dose-only effect, or another doubt; inactive = no such curve, though single readings can be large; an effect the other way counts as inactive or inconclusive. Unless noted, % is set by controls: 0 for no effect and ±100 for the full control effect.

Results for Cc1csc(SC(C)C(=O)NCC2CCCO2)n1 (configuration not stated) ?
TDP1 cell noCPT: 3.3%; TDP1 cell CPT: 0.9%; uPA generation: 4.1%; HT1080NT lethal: -8.5%; IL-1B inflam inh: 14.5; HT1080 IDH1KD tx: 5.2%

How did C[C@@H](NCCCn1cnc2c(OCc3ccccc3)ncnc21)c1cccc2ccccc12 do in these assays?
TDP1 cell noCPT: 16.4µM*; TDP1 cell CPT: inconclusive; uPA generation: -11.3%; HT1080NT lethal: -29.4%; IL-1B inflam inh: -26.7; HT1080 IDH1KD tx: inconclusive

What do the screens show for `CC(=O)c1cccc(N2C(=O)CN(S(C)(=O)=O)CC2(C)C(=O)NC2CCCC2)c1` (configuration not stated)?
TDP1 cell noCPT: -10.7%; TDP1 cell CPT: -17.8%

How did Nc1ncnn1Cc1ccccc1 do in these assays?
TDP1 cell noCPT: 4.3%; TDP1 cell CPT: 9.0%; HT1080NT lethal: 8.2%; IL-1B inflam inh: 5.7; HT1080 IDH1KD tx: 7.8%

Results for Cc1cnc(C)c(-c2cc(F)cc3c2OC(CNC(=O)Cc2ccccc2C)C3)n1 (configuration not stated) ?
TDP1 cell noCPT: inconclusive; TDP1 cell CPT: 2.1%[9.04 µM]

What do the screens show for `COc1ccc(OC)c2c1sc(=NC(=O)C(C)(C)C)n2C`?
TDP1 cell noCPT: inconclusive; TDP1 cell CPT: 20.6µM*; uPA generation: 11.4%; HT1080NT lethal: 1.1%; IL-1B inflam inh: 3.4; HT1080 IDH1KD tx: 18.1%

How did CCC(C)c1ccc(S(=O)(=O)N2CCN(C(=O)CN3C(=O)NC(C)(C4CC4)C3=O)CC2)cc1 (configuration not stated) do in these assays?
TDP1 cell noCPT: -26.8%; TDP1 cell CPT: -28.4%; HT1080NT lethal: 1.0%; IL-1B inflam inh: -0.6; HT1080 IDH1KD tx: 1.8%

What do the screens show for `CCn1ccc2cc(S(=O)(=O)N3CCC(C(=O)NCC(C)c4ccccc4)CC3)ccc21` (configuration not stated)?
TDP1 cell noCPT: inconclusive; TDP1 cell CPT: 23.1µM*

Results for CCN(CC(=O)Nc1c(F)cccc1F)C(=O)CCCN1C(=O)c2cccc3cccc(c23)C1=O ?
TDP1 cell noCPT: inconclusive; TDP1 cell CPT: inconclusive; HT1080NT lethal: 0.7%; IL-1B inflam inh: -50.9*; HT1080 IDH1KD tx: 0.1%

What do the screens show for `COCCCNC(=O)c1cccn2c(=O)c3cc4ccccc4cc3nc12`?
TDP1 cell noCPT: 7.31µM*; TDP1 cell CPT: 18.4µM*; HT1080NT lethal: -7.8%; IL-1B inflam inh: -85.7*; HT1080 IDH1KD tx: inconclusive

What do the screens show for `CC(C)(C)c1csc(NC(=O)CCS(=O)(=O)c2ccc(F)cc2)n1`?
TDP1 cell noCPT: 8.2µM*; TDP1 cell CPT: 8.2µM*; HT1080NT lethal: -13.4%; IL-1B inflam inh: -5.2; HT1080 IDH1KD tx: inconclusive

What do the screens show for `CCC1CCCCN1C(=O)c1cc(COc2ccc(-n3cncn3)cc2)on1` (configuration not stated)?
TDP1 cell noCPT: 16.4µM*; TDP1 cell CPT: 18.4µM*; uPA generation: -6.1%; HT1080NT lethal: inconclusive; IL-1B inflam inh: inactive; HT1080 IDH1KD tx: -2.7%

What do the screens show for `CCOc1ccc(NC(=S)NC(=O)c2ccco2)cc1`?
TDP1 cell noCPT: 29.1µM*; TDP1 cell CPT: -26.4%; uPA generation: -21.4%; HT1080NT lethal: 14.5%; IL-1B inflam inh: 25.1; HT1080 IDH1KD tx: 6.9%

How did C=CCc1cc(Cl)ccc1OCCCNCCO do in these assays?
TDP1 cell noCPT: 16.4µM*; TDP1 cell CPT: inconclusive; uPA generation: -15.9%; HT1080NT lethal: inconclusive; IL-1B inflam inh: -10.7; HT1080 IDH1KD tx: inconclusive

What do the screens show for `COc1ccc(-c2[nH]ncc2/C=C(/C#N)C(=O)NC2CCCCC2)cc1`?
TDP1 cell noCPT: inconclusive; TDP1 cell CPT: inconclusive; uPA generation: -5.0%; HT1080NT lethal: inconclusive; IL-1B inflam inh: inconclusive; HT1080 IDH1KD tx: inconclusive

How did CC(C)(C)c1nnc2cccc(Cl)n12 do in these assays?
TDP1 cell noCPT: 2.6%; TDP1 cell CPT: -5.8%; uPA generation: 2.2%; HT1080NT lethal: -3.4%; IL-1B inflam inh: -10.0; HT1080 IDH1KD tx: -7.1%

What do the screens show for `COCOCCn1cc(CN2CCS(=O)(=O)N(Cc3ccc(-c4ccc(Cl)nc4)cc3)C(C)C2=O)nn1` (configuration not stated)?
TDP1 cell noCPT: inconclusive; TDP1 cell CPT: -22.4%; HT1080NT lethal: -1.9%; IL-1B inflam inh: -3.7; HT1080 IDH1KD tx: -1.5%

What do the screens show for `CCCCOCCCNC(=O)C[C@@H]1C[C@@]2(C(=O)OCC)CCCC=C2N(Cc2ccc3c(c2)OCO3)C1=O`?
TDP1 cell noCPT: inconclusive; TDP1 cell CPT: 6.51µM*; HT1080NT lethal: -18.3%; IL-1B inflam inh: 0.0; HT1080 IDH1KD tx: -25.4%

How did COCc1cc(=O)n2c([nH]c3ccccc32)c1C#N do in these assays?
TDP1 cell noCPT: inconclusive; TDP1 cell CPT: -20.4%; uPA generation: -5.2%; HT1080NT lethal: 0.0%; IL-1B inflam inh: 12.4; HT1080 IDH1KD tx: 0.0%

How did COc1cccc(-c2ccc(CN3C(C(C)C)C(=O)N(Cc4cn(CCC5OCCO5)nn4)CCS3(=O)=O)cc2)c1OC (configuration not stated) do in these assays?
TDP1 cell noCPT: inconclusive; TDP1 cell CPT: 20.6µM*; HT1080NT lethal: -20.4%; IL-1B inflam inh: inconclusive; HT1080 IDH1KD tx: -23.0%

Results for Cc1ccc(C(=O)NNC(=S)NCC2CCCO2)cc1[N+](=O)[O-] (configuration not stated) ?
TDP1 cell noCPT: inconclusive; TDP1 cell CPT: inconclusive; uPA generation: -8.5%; HT1080NT lethal: 8.1%; IL-1B inflam inh: 2.7; HT1080 IDH1KD tx: 11.4%

What do the screens show for `CC(C)(C)C(=O)Cn1c(=O)n(CCCCCC(=O)NCc2ccccc2Cl)c(=O)c2sccc21`?
TDP1 cell noCPT: 20.6µM*; TDP1 cell CPT: inconclusive

What do the screens show for `CCn1c(=O)c(C(=O)NCCc2ccc(OC)c(OC)c2)c(O)c2ccccc21`?
TDP1 cell noCPT: 20.6µM*; TDP1 cell CPT: 16.4µM*; uPA generation: 7.5%; HT1080NT lethal: -6.5%; IL-1B inflam inh: 11.0; HT1080 IDH1KD tx: 0.0%

Results for COc1ccc2oc(=O)cc(CN3CCN(Cc4ccccc4)CC3)c2c1 ?
TDP1 cell noCPT: inconclusive; TDP1 cell CPT: inconclusive; HT1080NT lethal: -2.9%; IL-1B inflam inh: 36.5; HT1080 IDH1KD tx: -4.3%
